The values below come from PubChem BioAssay (EPA / NIEHS).

One may read the AC50 as the midpoint of the concentration-response curve, whichever way the signal moves.

Records with an inconclusive call do not appear. Calls of active or inactive are those of the source. The calls were made as follows: active = hit-call score of the fitted dose curve at least 0.9, where 1 is the maximum; inconclusive = response in the unintended direction; inactive = score below 0.9.

human Dopamine Transporter (DAT), SLC6A3 (gene 6531), sequence (Q01959 whole entry, looked up): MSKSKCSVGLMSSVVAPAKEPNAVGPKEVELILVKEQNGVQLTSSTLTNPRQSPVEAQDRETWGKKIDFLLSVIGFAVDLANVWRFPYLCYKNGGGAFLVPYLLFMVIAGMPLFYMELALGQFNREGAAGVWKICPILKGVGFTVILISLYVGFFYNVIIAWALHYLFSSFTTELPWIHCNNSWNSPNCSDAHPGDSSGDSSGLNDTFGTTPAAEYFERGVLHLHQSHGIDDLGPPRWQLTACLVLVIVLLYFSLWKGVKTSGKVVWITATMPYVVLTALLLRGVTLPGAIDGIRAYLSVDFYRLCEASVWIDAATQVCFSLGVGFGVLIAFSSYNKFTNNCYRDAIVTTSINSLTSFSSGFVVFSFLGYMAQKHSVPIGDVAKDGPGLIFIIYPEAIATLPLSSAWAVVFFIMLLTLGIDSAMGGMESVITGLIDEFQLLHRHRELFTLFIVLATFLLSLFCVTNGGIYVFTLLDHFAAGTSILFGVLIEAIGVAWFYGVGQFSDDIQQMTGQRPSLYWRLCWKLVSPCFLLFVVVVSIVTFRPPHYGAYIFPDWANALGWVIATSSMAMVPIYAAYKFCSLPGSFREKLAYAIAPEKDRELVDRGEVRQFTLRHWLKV

The assay deals with human Dopamine Transporter (DAT), SLC6A3 (gene 6531) (UniProt Q01959). The assay is described as follows: NVS_TR_hDAT: NovaScreen (NVS) Transporter Assay for human Dopamine Transporter (DAT) (AID 2283374).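 Also: activity means loss of bound radioligand signal relative to DMSO.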 As for the experimental part:
NVS_TR_hDAT is a biochemical, single-readout assay that uses extracted gene-proteins in a cell-free assay. Measurements were taken 1 hour after chemical dosing in a 96-well plate.NVS_TR_hDAT is one of one assay component(s) measured or calculated from the NVS_TR_hDAT assay. It is designed to make measurements of radioligand binding, a form of binding reporter, as detected with scintillation counting signals by Filter-based radiodetection technology.Data from the assay component NVS_TR_hDAT was analyzed into 1 assay endpoint. This assay endpoint, NVS_TR_hDAT, was analyzed in the positive analysis fitting direction relative to DMSO as the negative control and baseline of activity. Using a type of binding reporter, loss-of-signal activity can be used to understand changes in the binding as they relate to the gene SLC6A3. Furthermore, this assay endpoint can be referred to as a primary readout, because the performed assay has only produced 1 assay endpoint. To generalize the intended target to other relatable targets, this assay endpoint is annotated to the transporter intended target family, where the subfamily is neurotransmitter transporter.
Binding assays used specific radioligands (tritiated, iodinated) with non-radioactive competitive displacement ligands in agonist or antagonist protocols (as indicated) and various reference compounds and inhibitors to titrate specific binding to receptors and transporters. Most enzyme assays (CYPs, kinases, phosphatases, proteases, HDACs) used recombinant protein and specific substrates (fluorescence mostly, some colorimetric and radioactive) and inhibitors, followed by a biochemical separation of substrate and product. All assays for the biochemical HTS were initially run in duplicate at a single concentration (10 uM for CYP450 assays and 25 uM for all others). […] Each assay was run with positive and negative controls, and concurrent controls on every plate. The follow-up (secondary) screen tested active chemical-pairs in concentration series, as well as a few additional assays not tested in the primary screen, some selected negative inactives, and several cases re-run in the concentration series for confirmatory purposes.
For `CCc1nc(N)nc(N)c1-c1ccc(Cl)cc1`, the AC50 is 0.754 µM (active).

Regarding `O=C(N[C@@H](c1ccccc1)[C@@H]1CCCCN1)c1cccc(C(F)(F)F)c1Cl`, the AC50 is 12.2 µM (active).

Turning to `Cc1cc(SC2=C(O)C[C@@](CCc3ccc(N)cc3)(C(C)C)OC2=O)c(C(C)(C)C)cc1CO`, the call was inactive.

On to `CC(C)NCC(O)c1ccc(O)c(O)c1` (stereo not given), for which the AC50 was 11.1 µM (active).

In the case of `O=C1OC(c2ccc(O)cc2)(c2ccc(O)cc2)c2ccccc21`, the AC50 is 6.6 µM (active).

With `Cc1cc(Cc2ccc(N)c(C)c2)ccc1N`, the AC50 is 8.53 µM (active).

`CC(C)OC(=O)C(C)(C)Oc1ccc(C(=O)c2ccc(Cl)cc2)cc1`: the outcome was inactive.

On to `Cn1cnc2c1c(=O)[nH]c(=O)n2C`, for which the compound was classed as inactive.

Turning to `CCCCC(CC)COP(=O)(OCC(CC)CCCC)OCC(CC)CCCC` (stereo not given), the call was inactive.

Take `CN(C)CCCN1c2ccccc2Sc2ccc(Cl)cc21`: the AC50 was 4.24 µM (active).

`O=C1NC(=O)C(c2ccccc2)(c2ccccc2)N1`: the AC50 is 5.81 µM (active).

Take `CC(COCC(C)OC(=O)c1ccccc1)OC(=O)c1ccccc1` (stereo not given): the AC50 is 19.2 µM (active).

Turning to `CSc1ccc(Oc2ccc(S(N)(=O)=O)cc2CN(C)C)cc1C`, the AC50 was 4.52 µM (active).

As to `CN(C)C(=O)NC1(c2ccccc2)CCN(CCC[C@]2(c3ccc(Cl)c(Cl)c3)CCCN(C(=O)c3ccccc3)C2)CC1`, the AC50 is 0.418 µM (active).

Turning to `CCCCCCCCCCCCCCOS(=O)(=O)O`, the AC50 was 41 µM (active).
